A short description of assay [1]: qHTS profiling of the MIPE4 collection as inhibitors of Plasmodium falciparum (DD2) proliferation (AID 743345; call rule not given here). The conditions noted are these: P. falciparum Dd2 in erythrocytes, SYBR Green DNA, 72 h; at 28.5 µM (top of the series) unless noted. A digest of the protocol: (§1)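 Erythrocytes infected with P. falciparum (0.3% parasitemia, 2.5% hematocrit) incubated with compounds 72 h at 37 C, 5% CO2. Lysis with saponin/Triton buffer containing SYBR Green I, overnight at room temperature in the dark; DNA fluorescence (485/535 nm) normalised to 0.29 uM artemisinin and DMSO.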
For orientation: In qHTS, concentration-response curves come from the screen itself.

A short description of assay [2]: qHTS profiling of the MIPE4 collection as inhibitors of Plasmodium falciparum (DD2) proliferation (Rep 2) (AID 743346; call rule not given here). The conditions noted are these: P. falciparum Dd2 in erythrocytes, SYBR Green DNA, 72 h; at 28.5 µM (top of the series) unless noted. A digest of the protocol:
as §1

A short description of assay [3]: qHTS profiling of the MIPE4 collection as inhibitors of Plasmodium falciparum (HB3) proliferation (AID 743347; call rule not given here;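 further: plate controls were DMSO vehicle wells for no effect and artemisinin wells for full effect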). The conditions noted are these: P. falciparum HB3 in erythrocytes, SYBR Green DNA, 72 h; at 28.5 µM (top of the series) unless noted. A digest of the protocol:
as §1

A short description of assay [4]: High-throughput drug toxicity screening in the BPDCN cell line Cal-1 (AID 1224825; call rule not given here). The conditions noted are these: Cal-1 BPDCN cell viability, qHTS; at 45.8 µM (top of the series) unless noted. An outline of the steps: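 500 Cal-1 cells/well, RPMI + glutamine + 10% FBS (phenol red-free); cpd added by pin tool; 48 h, 37C, 5% CO2; CTG 15 min RT, lumi read. Normalised: DMSO 100%, bortezomib 9.2 uM 0%.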

Assay [5] is described as follows: qHTS assay for measurement of the activity of small molecule inhibitors on Zika virus induced Caspase-3 activity in human iPSC derived neural progenitor cells (hNPCs) (AID 1224857). Further: nearly all actives have a fitted effect of over 65% in size. Further: potency means the concentration at half of the fitted maximal effect. A digest of the protocol:
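Zika virus (2 FFU/cell) infection of human iPSC-derived NPCs, 6 h, following 1 h compound preincubation. Read-out: Caspase-Glo 3/7 luminescence.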

Assay [6] is described as follows: qHTS assay for measurement of the activity of small molecule inhibitors on Zika virus induced Caspase-3 activity in human astrocytoma cells (AID 1224859). Further: potency means the concentration at half of the fitted maximal effect. An outline of the steps:
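Caspase activation in ZIKV-infected SNB-19 cells (2 FFU/cell, 6 h) measured by Caspase-Glo 3/7 luminescence after 30 min RT; compound pre-incubated 1 h; normalised to uninfected and infected controls.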

Assay [7] can be described thus: qHTS Screen of the MIPE 4.0 Collection Against Ewings Sarcoma (TC71) (AID 1259253). Further: nearly all actives have a fitted effect of over 40% in size. Further: potency means the concentration at half of the fitted maximal effect. An outline of the steps: (§2)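 CellTiter-Glo luminescence after 48 h compound exposure (titration) gave viability; percent activity used DMSO-treated cells as no inhibition and medium-only wells as full inhibition. Cells grown in RPMI/5% FBS, dosed 4 h post-seeding.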
Assay [8] can be described thus: qHTS Screen of the MIPE 4.0 Collection Against Ewings Sarcoma (EW8) (AID 1259255). Further: nearly all actives have a fitted effect of over 35% in size. Further: potency means the concentration at half of the fitted maximal effect.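 On viability: 100% = DMSO-treated cells and 0% = medium-only wells without cells.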 An outline of the steps:
as §2

The nature of assay [9]: qHTS Screen of the MIPE 4.0 Collection Against Ewings Sarcoma (TC32) (AID 1259256). Further: nearly all actives have a fitted effect of over 45% in size. Further: potency means the concentration at half of the fitted maximal effect. An outline of the steps:
as §2

A short description of assay [10]: qHTS assay to identify small molecule inhibitors of chordoma cells - UCH-1 (AID 1259355). Further: on the % scale 0 is the no-effect control and ±100 the full control effect; nearly all actives have a fitted effect of over 55% in size. An outline of the steps:
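Seed 800 cells per well; incubate overnight at 37 C, 5% CO2. Add test compounds (15 concentrations), then the auranofin–topoisomerase-agent combination. Incubate 48hr, add CellTiter-Glo, wait 30min, read luminescence.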

A short description of assay [11]: P-glycoprotein substrates identified in KB-3-1 adenocarcinoma cell line, qHTS therapeutic library screen (AID 1346986). Further: nearly all actives have a fitted effect of over 60% in size.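 Further: potency means the concentration at half of the fitted maximal effect; potency is for cytotoxicity meaning loss of cell viability.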 A digest of the protocol:
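Cells seeded 500/well in DMEM/10% FCS; compounds pinned in dose-response; 72 h incubation; CellTiter-Glo added, 5 min, luminescence. KB-8-5-11 run ±tariquidar to test reversal of P-gp resistance.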

The nature of assay [12]: qHTS Screen of the MIPE 4.0 Collection Against Ewings Sarcoma (RDES) (AID 1259252). Further: nearly all actives have a fitted effect of over 35% in size. Further: potency means the concentration at half of the fitted maximal effect. An outline of the steps: as §2
The nature of assay [13]: qHTS assay to identify small molecule inhibitors of chordoma cells - UCH-2 (AID 1259356). Further: on the % scale 0 is the no-effect control and ±100 the full control effect.

SMILES strings stand for the structures. “And” between values parts separate entries of the source, which are not always exact repeats. Equal entries are not always repeated. Records with an inconclusive call do not appear. The source made the active and inactive calls. Unless noted, the call rests on the fitted dose curve; in most records, active means well fitted curve in the direction sought with a large enough effect; inconclusive means small, poorly fitted or top-dose-only effect, or another doubt; inactive means no such curve, though single readings can be large; an effect the other way counts as inactive or inconclusive. Peptide text beside a SMILES is read from it.

Consider `Cc1cc(C2CCCCC2)n(O)c(=O)c1`, for which, in assay [1], the parasite growth remaining, % of DMSO control (lower = more inhibition) came to 7.36%. Moreover, the parasite growth, % of control (lower = inhibition) in [2] came to 17.5%. This molecule had a growth, % of control in [3] of 9.38%. Further, the viability (% of control) in assay [4] is 5.31%. Besides, the Potency entry in [5], in assay [6] and in assay [10] was “inactive” in each case. The Potency in assay [7] is 5.26 µM (active); in [8], 14.8 µM (active); in [9] it was 2.64 µM (active); in assay [11] it was 6.51 µM (active).

Turning to `Cc1ccc(S(=O)(=O)NC(=O)NN2CC3CCCC3C2)cc1` (configuration not stated), in assay [1], the parasite growth remaining, % of DMSO control (lower = more inhibition) was 13.9%. In addition, in [2], the parasite growth, % of control (lower = inhibition) is 16.9%. In assay [3], this molecule registered a growth, % of control of 7.17%. In addition, in assay [4], the viability (% of control) stood at 35.2%. For the same molecule, the Potency entry in assay [5], in [6] and in assay [13] was “inactive” throughout. Also, the values for the Potency in assay [12] and in assay [7] were 18.7 µM (active) and 16.6 µM (active), respectively.

For the molecule `COC(=O)[C@H](Cc1ccccc1)NC(=O)[C@@H](N)CC(=O)O` (H-Asp-Phe-OMe), in assay [1], the parasite growth remaining, % of DMSO control (lower = more inhibition) came out at 22.1%. Moreover, the parasite growth, % of control (lower = inhibition) in assay [2] amounted to 118%. The growth, % of control in assay [3] turned out to be 107%. Besides, in assay [4], the viability (% of control) is 114%. Besides, the Potency result in assay [5], in assay [6], in assay [10] and in assay [13] was “inactive” throughout.

As to `Cc1cc(O)c2c(c1)C(=O)c1cc(O)cc(O)c1C2=O`, the growth, % of control in assay [3] came out at 98.6%. The viability (% of control) in assay [4] amounted to 109%. Also, the Potency in assay [5] was 9.35 µM (active) and 2.51 µM (active); in assay [6], 9.35 µM (active). Moreover, the Potency entry in assay [7], in assay [8] and in assay [9] was “inactive” each time.

Take `COc1ccc2cc([C@H](C)C(=O)O)ccc2c1`: the parasite growth remaining, % of DMSO control (lower = more inhibition) in assay [1] turned out to be 100%. Further, the parasite growth, % of control (lower = inhibition) in assay [2] was determined as 91%. The molecule further registered a growth, % of control in assay [3] of 102%. In [4], the viability (% of control) came to 135%. The Potency result in assay [5], in assay [12], in assay [7], in assay [8], in assay [9] and in [10] was “inactive” each time. Moreover, the Potency result in [13] is “inactive”.

For `Nc1ncn([C@H]2C[C@H](O)[C@@H](CO)O2)c(=O)n1`, the parasite growth remaining, % of DMSO control (lower = more inhibition) in assay [1] worked out at 99.3%. The parasite growth, % of control (lower = inhibition) in [2] worked out at 91.2%. Further, the growth, % of control in assay [3] was 81.1%. Besides, the viability (% of control) in [4] is 47.1%. For the same molecule, the Potency result in assay [5], in assay [6], in [10], in assay [13] and in [11] was “inactive” in each case. Moreover, the results for the Potency in assay [12] and in assay [7] were 0.418 µM (active) and 2.35 µM (active), respectively.

With `CC(C)[C@H](N)C(=O)OCCOCn1cnc2c(=O)[nH]c(N)nc21`, in assay [4], the viability (% of control) stood at 28.8%. In addition, the Potency result in assay [5], in [7], in [8], in assay [9], in [10] and in assay [13] was “inactive” in each case. For the same molecule, the Potency result in assay [11] was “inactive”.

On to `Nc1cc(C(Cl)=C(Cl)Cl)c(S(N)(=O)=O)cc1S(N)(=O)=O`, for which, in assay [1], the parasite growth remaining, % of DMSO control (lower = more inhibition) stood at 102%. Also, in [2], the parasite growth, % of control (lower = inhibition) was 142%. Further, in assay [3], the growth, % of control came to 98.3%. Besides, the viability (% of control) in assay [4] was 106%. Further, the Potency entry in [5], in [6], in assay [8], in [9], in assay [10] and in assay [13] was “inactive” each time.

With `Cc1ccc(C)c(OCCCC(C)(C)C(=O)O)c1`, the parasite growth remaining, % of DMSO control (lower = more inhibition) in [1] is 47.3%. Moreover, the parasite growth, % of control (lower = inhibition) in [2] was found to be 8.19%. Moreover, the growth, % of control in [3] came out at 3.44%. In addition, the viability (% of control) in [4] was 51%. Besides, the Potency entry in assay [5], in [10] and in assay [13] was “inactive” each time.

These data come from PubChem BioAssay (NCATS).
